Data taken from PubChem BioAssay AID743365 (National Center for Advancing Translational Sciences (NCATS), 2014).

Experiment: qHTS profiling of inhibitors of Plasmodium falciparum (DD2) proliferation (acoustic dispense)
Details: P. falciparum Dd2 in erythrocytes, SYBR Green DNA, 72 h; at 49.8 µM (top of the series) unless noted

Row | SMILES | parasite growth, lower = inhibition [%]
1 | COc1ccc(-c2cc3c(C)nc(N)nc3n(C3CCC(OCCO)CC3)c2=O)cn1 (stereo not drawn) | -0.346
2 | C[C@@H](Oc1ccc2[nH]nc(C=Cc3cnn(CCO)c3)c2c1)c1c(Cl)cncc1Cl | 1.14
3 | Cc1nc2cnc3ccc(C#Cc4cccnc4)cc3c2n1-c1ccc(C(C)(C)C#N)cc1 | 0.532
